Experimental data taken from PubChem BioAssay.
Activity calls are given as the source filed them.

Experiment: osmotic lysis modulators in infected erythrocytes, primary screen, PSAC antagonist project, cell-based, P. falciparum Indochina, OD700, 3 h (AID 1156)
Conditions: higher = more signal, called active from +8 up or from −8 down

Row | SMILES | z-score
1 | CC(C)Cc1ccc(CN2CC[C@@H](NC(=O)Nc3ccccc3)C2)cc1 | 1.84 (inactive)
2 | COC(=O)[C@@]1(Cc2ccc(F)cc2)[C@H]2c3cc(C(=O)N4CCCC4)n(CCN4CNCC4=O)c3C[C@H]2CN1C(=O)c1ccccc1 | 2.24 (inactive)
3 | COC(=O)[C@@]1(Cc2ccccc2)[C@@H]2C(=CC(=O)[C@H]2CC(=O)C(=O)N(C)C)CN1C(=O)c1ccccc1 | 0.864 (inactive)
4 | C=CCC(OC(C)=O)[C@@H]1[C@@H](N(Cc2ccc(-c3ccccc3)cc2)C(=O)Cc2ccc(F)cc2)c2cc(OCCCO)ccc2N1C(=O)Cc1ccc(OC)cc1 (stereo not given in full) | -0.407 (inactive)
5 | COc1ccc([Si](C)(C)[C@@H]2[C@@H](CCn3cc([C@H](O)c4ccccc4)nn3)O[C@]3(C(=O)N(Cc4ccc(N5CCC5=O)cc4)c4ccccc43)[C@H]2C)cc1 | 1.66 (inactive)
6 | C=C(C)[C@@H]1CC=C(C(O)C2C=CC3C(=O)N(c4ccccc4)C(=O)C3N2Nc2ccccc2F)CC1 (stereo not given in full) | 0.039 (inactive)
7 | Cc1ccc(S[C@]2(C(=O)O)CC(=O)N(Cc3ccccc3Cl)[C@@H]2c2ccc(CO)cc2I)cc1 | 0.767 (inactive)
8 | O=C1C2C=CC(C(O)c3ccccc3)N(Nc3ccccc3F)C2C(=O)N1c1ccccc1 (stereo not given) | 0.368 (inactive)
9 | [N-]=[N+]=NCc1ccccc1[C@@H]1OC(c2ccc(OCCCO)cc2)=N[C@]1(CCS(=O)(=O)c1ccccc1)C(=O)NCC(O)CO (stereo not given in full) | 0.619 (inactive)
10 | COC(=O)c1c(CC[C@@H](CO)NC(=O)N[C@H](Cn2cc(C3(O)CCCCC3)nn2)C(C)C)oc(C(C)=O)c1C(=O)OC | 1.02 (inactive)
11 | O=C1C2C=CC(C(O)c3ccc(F)cc3)N(n3cnnc3)C2C(=O)N1Cc1ccccc1 (stereo not given) | 0.987 (inactive)
12 | Cc1ccc(S[C@]2(C(=O)NCC(F)(F)F)CC(=O)N(Cc3ccccc3)[C@@H]2c2ccc(CO)cc2I)cc1 | 0.173 (inactive)
13 | C=C(/C(=C/C[C@H](OC(C)=O)c1ccccc1OCCO)c1cc(C(=O)OC)ccc1OC)C(C)C | 1.85 (inactive)
14 | CC(C)N1C(=O)C[C@@](C(=O)NCCCN(C)C)(c2ccc([N+](=O)[O-])cc2)[C@H]1c1ccc(CO)cc1 | 1.82 (inactive)
15 | COCCOC(=O)N1C(=O)[C@@]2(c3cc(C#Cc4ccc(OC)cc4)ccc31)[C@H](c1ccccc1OCCO)N1[C@H](c3ccccc3)[C@H](c3ccccc3)OC(=O)[C@H]1[C@@H]2C(=O)N1CCCCCCC1 | 0.338 (inactive)
16 | O=C1NC(=O)C2C1C=CC(C(O)c1cccc3ccccc13)N2Nc1ccc(Cl)cc1Cl (stereo not given) | -2.46 (inactive)
17 | C=CCNC(=O)[C@H]1[C@@H]2C(=O)O[C@@H](c3ccccc3)[C@@H](c3ccccc3)N2[C@@H](c2ccc(O)cc2)[C@]12C(=O)Nc1ccc(C#CC3(O)CCCCCC3)cc12 | 0.514 (inactive)
18 | CCCC[C@@H]1C[C@H]1[C@@H](NC(=O)c1ccccc1)c1ccc(C(F)(F)F)cc1 | 0.162 (inactive)

Row | SMILES | z-score
19 | NC(=O)N1C(=O)C2C(C1=O)C1C=C(CCCO)C2C(c2cccs2)N1Cc1cccc(OC(F)(F)F)c1 (stereo not given) | -0.569 (inactive)
20 | CCCC[C@@H]1C[C@H]1[C@@H](NC(=O)c1cccs1)c1ccc(C(F)(F)F)cc1 | 0.247 (inactive)
21 | C=C(/C(=C/C[C@@H](OC(C)=O)c1cccc(OCCO)c1)c1cc(C(=O)OC)ccc1OC)C(C)C | 2.19 (inactive)
22 | CC(C)(C)OC(=O)CC[C@]1(C(=O)NCC(O)CO)N=C(c2ccc(OCCCO)cc2)O[C@H]1c1ccccc1 (stereo not given in full) | 2.61 (inactive)
23 | CC(C)(C)N1CC=CC23O[C@@H]4C=CCCOC(=O)C4[C@H]2C(=O)N(CCO)[C@@H]3C1=O (stereo not given in full) | 1.28 (inactive)
24 | COc1ccccc1CN1C(=O)c2ccccc2[C@](Cc2ccccc2I)(C(=O)NCC(F)(F)F)[C@@H]1c1ccc(CO)cc1 | 2.38 (inactive)
25 | CCOC(=O)C[C@H]1[C@H](OC(=O)c2ccccc2-c2ccccc2)[C@@H](NC(=O)C2CCCCC2)c2cc(OCCCO)ccc2N1C(=O)Cc1ccc(OC)cc1 | 0.125 (inactive)
26 | COC(=O)CCCCCCC(=O)Nc1ccc(NC(=O)CCCC[P+](c2ccccc2)(c2ccccc2)c2ccccc2)cc1 | 1.95 (inactive)
27 | CN1C(=O)C2C=CC(C(O)COCc3ccccc3)N(N(c3ccccc3)c3ccccc3)C2C1=O (stereo not given) | 0.361 (inactive)
28 | O=C1O[C@H](c2ccccc2)[C@H](c2ccccc2)N2[C@H]1[C@@H](C(=O)O)[C@]1(C(=O)Nc3ccc(C#CC4=CCCCC4)cc31)[C@H]2c1ccc(O)cc1 | -10.4 (active)
29 | CCOc1cc(C(O)C2C=CC3C(=O)N(c4ccccc4)C(=O)C3N2Nc2ccc(C#N)cc2)ccc1O (stereo not given) | 0.743 (inactive)
30 | Cc1cc(C)cc(N2C(=O)CSC2c2cccc([N+](=O)[O-])c2)c1 (stereo not given) | 0.652 (inactive)
31 | COCCOC(=O)N1C(=O)[C@@]2(c3cc(C#CC4(O)CCCCCC4)ccc31)[C@H](c1ccc(O)cc1)N1[C@H](c3ccccc3)[C@H](c3ccccc3)OC(=O)[C@H]1[C@@H]2C(=O)NC[C@H](O)c1ccccc1 | -1.17 (inactive)
32 | C=CCN1C(=O)[C@@]2(CCS(=O)(=O)c3ccccc3)N=C(c3ccc(OCCCO)cc3)O[C@H]2c2ccccc21 | 1.73 (inactive)
33 | CCOC(=O)C[C@H]1[C@H](OC(=O)c2cc3ccccc3oc2=O)[C@@H](NC(=O)c2ccc(-c3ccccc3)cc2)c2cc(OCCCO)ccc2N1C(=O)c1ccccc1 | -0.249 (inactive)
34 | CCCCO[C@H]1C[C@H]2C(I)=C[C@@H]1C(=O)[C@]21CO1 | -0.163 (inactive)
35 | [N-]=[N+]=NCc1ccccc1[C@H]1OC(c2ccc(OCCCO)cc2)=N[C@@]1(CCS(=O)(=O)c1ccccc1)C(=O)N1CCCCC1 | 3.2 (inactive)
